Measurements as given in PubChem BioAssay AID2685 (National Center for Advancing Translational Sciences (NCATS), 2010).
About 2,100 (0.66%) of roughly 320,000 compounds were called active. Inconclusive results (about 53%) are left out. Calls follow the shape of the dose curve; as a rule, active = well fitted inhibition curve with a large enough effect in the signal ratio, with a control signal flat (not every such curve was filed as active); inconclusive = small, poorly fitted or top-dose-only effect, or effect the other way, or a change in a side signal; inactive = flat fitted curve, though single readings scatter; the % refers to the signal ratio. Many of the other results were omitted from the sample, so actives are more common in it than they were.

Assay: qHTS Assay for Lipid Storage Modulators in Drosophila S3 Cells;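 as to cell number change: cells counted by Cell Tracker Red CMTPX staining in the red channel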
Settings: BODIPY lipid droplet fluorescence, 18-24 h, cells fed with added oleic acid; cell number change: measured here: cell count max response; series mostly up to 46.1 µM
Summary of the method: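 Laser-scanning cytometry quantifies lipid droplet accumulation (500–530 nm total intensity; droplet/cell object ratio) in oleic acid-fed (400 uM added) Drosophila S3 cells treated with a concentration series. 20 uM Triacsin C defined 100% inhibition.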
Potency is read from the fitted curve at half-maximal effect.

SMILES	Potency	cell number change	outcome
N#CC1=C(Nc2ccccc2)SC=C(c2ccc(Cl)c(Cl)c2)N=C1N1CCOCC1	inactive	-15.3%	
C=C(C)Cn1c(CN(C)Cc2ccccc2)nc2c1c(=O)n(C)c(=O)n2C	0.92 µM (active)	-21.1%	
COC(=O)CCn1[nH]c(=O)c2ccccc2c1=O	inactive	-3.6%	
Cn1c2c(c3ccccc31)CC/C2=N\O	inactive	17%	
Cc1ccccc1N1C(=O)C(Cl)=C(N2CCCCCC2)C1=O	inactive	-0.204%	
CCCOc1ccc(/C=C2\SC(N)=NC2=O)cc1OC	inactive	8.06%	
CCC(CC)NC(=O)Nc1ccc(C)cc1	inactive	-11.1%	
CN(CC(=O)Nc1ccc(Cl)c(Cl)c1)C(=O)CNC(=O)Cc1ccccc1	inactive	-4.02%	
CCOC(=O)c1c2ccccc2[n+]([O-])n1CCO	18.4 µM (active)	-10.4%	
COc1ccc(-c2nnn(CC(=O)N3CCN(c4ccc(F)cc4)CC3)n2)cc1	inactive	0.734%	
CCCc1ccc(S(=O)(=O)N(C)S(=O)(=O)c2ccc(F)cc2)cc1	0.82 µM (active)	17.6%	
CS(=O)(=O)NCCCCNc1ccc(C(F)(F)F)cc1[N+](=O)[O-]	inactive	4.42%	
COc1ccc(NC(=O)CN2CCN(CC(=O)Nc3ccc(F)cc3)CC2)c(OC)c1	18.4 µM (active)	21.1%	
CCOc1ccc(-c2cc(CCCC(=O)NCc3ccco3)no2)cc1	inactive	7.38%	
CN(Cc1c(F)cccc1Cl)C(=O)c1ccc2ccccc2n1	inactive	19.7%	
Cc1cc(C)cc(NC(=O)CSc2ccc(-c3ccccn3)nn2)c1	inactive	2.31%	
Cc1c(OCC(=O)NCCCN2CCCC2=O)ccc2c3c(c(=O)oc12)CCCC3	8.2 µM (active)	-7.37%	
COc1ccccc1CNS(=O)(=O)c1c(C)[nH]c(C)c1C(=O)N1CCCC1	inactive		
COc1ccc(OC)c(/C=C/C(=O)N2C(=O)c3cccc(N)c3C2=O)c1	16.4 µM (active)	10.9%	
O=C(CSc1ccccc1)NCc1ccco1	inactive	-1.34%	
COc1ccccc1CNCc1cc(OC)c(OC)cc1OC	inactive	-2.42%	

SMILES	Potency	cell number change	outcome
O=C(O)Cc1sc(Nc2cccc3ccccc23)nc1-c1ccc(F)cc1	inactive	12.9%	
O=C(CCCOc1ccc(Cl)cc1Cl)NCCc1nnc2ccccn12	inactive	33.2%	
CN1/C(=C/C=C(C#N)C#N)C(C)(C)c2ccccc21	7.31 µM (active)	7.31%	
COc1ccccc1CCC(=O)OC(C)C(=O)Nc1c(C)n(C)n(-c2ccccc2)c1=O (configuration not stated)	inactive		
COc1ccc(NC(=O)N2Cc3ccccc3CC2C(=O)NC(C)(C)C)cc1 (configuration not stated)	inactive	-0.759%	
O=c1[nH]c(/C=C/c2ccccc2F)nc2ccccc12	inactive		
Cc1ccc(NS(=O)(=O)c2ccc3c(c2)NC(=O)CO3)c(C)c1	inactive	-9.44%	
CCN(C(=O)CN1C(=O)/C(=C/c2ccccc2)SC1=S)C1CCS(=O)(=O)C1 (configuration not stated)	inactive	-6.26%	
O=C1Nc2ncccc2OC1CCO (configuration not stated)	25.9 µM (active)	-19.3%	
CCOC(=O)C(C)(C)N(Cc1cccc(C)c1)S(=O)(=O)c1cccc([N+](=O)[O-])c1	inactive	-5.11%	
Cc1ccc([N+](=O)[O-])cc1NC(=O)CCCOc1ccccc1	inactive	2.03%	
COC(=O)CCN(c1ccccc1)S(=O)(=O)c1cc(-c2cc(C)no2)ccc1OC	inactive		
Cc1nc(NC(=O)COC(=O)CCc2nc3ccccc3s2)c(Cl)cc1Cl	inactive	8.53%	
CC(C)(C)C(=O)/C=c1\s/c(=C\c2ccc(-c3ccc([N+](=O)[O-])cc3)o2)c(=O)n1CC(=O)NC(N)=O	1.03 µM (active)	-31.4%	
Cc1csc(NC(=O)CSc2nc3ccccc3c3c2CCCC3)n1	inactive	1.26%	
CCC(=O)N(CCC(c1ccccc1)c1ccco1)Cc1cccs1 (configuration not stated)	inactive	1.01%	
C[C@H]1CN=C2N(CCNC(=O)CCC3CCCCC3)[C@H](Cc3ccc(O)cc3)CN21	inactive	-4.68%	
O=C(CCC1CCCC1)Nc1ccccc1-c1ccccc1	inactive	-0.161%	
O=C(Cc1cccs1)NCCn1ccc2ccccc21	inactive		
COc1ccc(C2C(C(=O)c3ccco3)=C(O)C(=O)N2CC2CCCO2)c(OC)c1 (configuration not stated)	inactive	-0.87%	
CCCCN1/C(=C/c2cccc[n+]2C)Sc2cc(NC(C)=O)ccc21	1.3 µM (active)	11.1%	

SMILES	Potency	cell number change	outcome
CCCCNC(=O)C1CCN(S(=O)(=O)c2cnc[nH]2)CC1	18.4 µM (active)	-1.76%	
COc1ccc(OCC(=O)NCCCn2ccnc2)cc1	inactive	17.2%	
CC1(C)Cc2c(c(-c3ccccc3)nc3sc4c(=O)[nH]c(=S)[nH]c4c23)CO1	inactive		
O=C(N=Nc1c(O)[nH]c2ccccc12)c1cccs1	inactive	-7.18%	
NC(=O)c1ccc(Oc2ccc(Cl)cc2)c([N+](=O)[O-])c1	inactive	18.1%	
COc1ccc(C(=O)O)cc1S(=O)(=O)Nc1cc(Cl)ccc1N1CCOCC1	inactive	11.4%	
Cc1ccc(Cl)cc1NC(=S)N(CCN(C)C)C(C)c1ccccn1 (configuration not stated)	inactive	25.6%	
CC(=O)c1ccc(NC(=O)CCCN2C(=O)C(c3ccccc3)Oc3cccnc32)cc1 (configuration not stated)	inactive	-3.13%	
Cc1ccc(NC(=S)NC(CO)C(O)c2ccc([N+](=O)[O-])cc2)cc1 (configuration not stated)	inactive	-1.73%	
Cc1nc(-c2ccc(S(=O)(=O)N3CCOCC3)cc2)cs1	inactive		
CCOC(=O)c1c(NC(=O)C2CC=CCC2C(=O)O)sc(C)c1CC (configuration not stated)	inactive	12.8%	
COc1ccccc1NC(=O)C1=C(C)Nc2nc(CCCO)nn2C1c1ccc2c(c1)OCO2 (configuration not stated)	inactive	-2.99%	
Cc1ccc2occ(/C=N/NC(=O)c3ccccc3Br)c(=O)c2c1	inactive		
COC(=O)c1c(SCC(=O)Nc2ccc(C)cc2)nc(=O)[nH]c1C	inactive	11%	
c1ccc2c(N3CCCCC3)nnc(N3CCCCC3)c2c1	23.1 µM (active)	9%	
C=CCOc1ccccc1CNc1ccc2c(c1)OCCO2	inactive	-4.69%	
CCc1ccccc1N(CC(=O)NCC1CCCO1)C(=O)CCC(=O)Nc1cc(C)on1 (configuration not stated)	25.9 µM (active)	7.08%	
O=C(COc1ccc(S(=O)(=O)N2CCOCC2)cc1)Nc1ccccc1F			inactive [at 0.0737 µM]
COc1ccc(N2CC(C)Cn3c2nc2c3c(=O)n(CCN3CCOCC3)c(=O)n2C)cc1 (configuration not stated)	2.06 µM (active)	5.05%	
CCn1c(CCNC(=O)c2ccc(C)cc2)n[nH]c1=S	inactive	22.9%	
Cc1ccc(NC(=O)c2c(F)cccc2Cl)cc1NS(C)(=O)=O	inactive	5.84%	
